Test results: the supplement of paper PMC11732987, “Enantioselective OTUD7B fragment discovery through chemoproteomics screening and high-throughput optimisation” (Communications Chemistry, 2025)

Key:
Assay in all cases: log2 ratio of Biotin-Ahx-Ub-VS probe labelling (fragment/DMSO); higher = less target engagement (more negative = stronger competition), active = hit call of the paper (q ≤ 0.05, log2 ratio ≤ -1)
Conditions in all cases: compound concentration: 200 uM; treatment time: 3 h
USP34 = USP34 (UniProt Q70CQ2)
Chain of USP34 (Q70CQ2 whole entry, the tested form may be a part): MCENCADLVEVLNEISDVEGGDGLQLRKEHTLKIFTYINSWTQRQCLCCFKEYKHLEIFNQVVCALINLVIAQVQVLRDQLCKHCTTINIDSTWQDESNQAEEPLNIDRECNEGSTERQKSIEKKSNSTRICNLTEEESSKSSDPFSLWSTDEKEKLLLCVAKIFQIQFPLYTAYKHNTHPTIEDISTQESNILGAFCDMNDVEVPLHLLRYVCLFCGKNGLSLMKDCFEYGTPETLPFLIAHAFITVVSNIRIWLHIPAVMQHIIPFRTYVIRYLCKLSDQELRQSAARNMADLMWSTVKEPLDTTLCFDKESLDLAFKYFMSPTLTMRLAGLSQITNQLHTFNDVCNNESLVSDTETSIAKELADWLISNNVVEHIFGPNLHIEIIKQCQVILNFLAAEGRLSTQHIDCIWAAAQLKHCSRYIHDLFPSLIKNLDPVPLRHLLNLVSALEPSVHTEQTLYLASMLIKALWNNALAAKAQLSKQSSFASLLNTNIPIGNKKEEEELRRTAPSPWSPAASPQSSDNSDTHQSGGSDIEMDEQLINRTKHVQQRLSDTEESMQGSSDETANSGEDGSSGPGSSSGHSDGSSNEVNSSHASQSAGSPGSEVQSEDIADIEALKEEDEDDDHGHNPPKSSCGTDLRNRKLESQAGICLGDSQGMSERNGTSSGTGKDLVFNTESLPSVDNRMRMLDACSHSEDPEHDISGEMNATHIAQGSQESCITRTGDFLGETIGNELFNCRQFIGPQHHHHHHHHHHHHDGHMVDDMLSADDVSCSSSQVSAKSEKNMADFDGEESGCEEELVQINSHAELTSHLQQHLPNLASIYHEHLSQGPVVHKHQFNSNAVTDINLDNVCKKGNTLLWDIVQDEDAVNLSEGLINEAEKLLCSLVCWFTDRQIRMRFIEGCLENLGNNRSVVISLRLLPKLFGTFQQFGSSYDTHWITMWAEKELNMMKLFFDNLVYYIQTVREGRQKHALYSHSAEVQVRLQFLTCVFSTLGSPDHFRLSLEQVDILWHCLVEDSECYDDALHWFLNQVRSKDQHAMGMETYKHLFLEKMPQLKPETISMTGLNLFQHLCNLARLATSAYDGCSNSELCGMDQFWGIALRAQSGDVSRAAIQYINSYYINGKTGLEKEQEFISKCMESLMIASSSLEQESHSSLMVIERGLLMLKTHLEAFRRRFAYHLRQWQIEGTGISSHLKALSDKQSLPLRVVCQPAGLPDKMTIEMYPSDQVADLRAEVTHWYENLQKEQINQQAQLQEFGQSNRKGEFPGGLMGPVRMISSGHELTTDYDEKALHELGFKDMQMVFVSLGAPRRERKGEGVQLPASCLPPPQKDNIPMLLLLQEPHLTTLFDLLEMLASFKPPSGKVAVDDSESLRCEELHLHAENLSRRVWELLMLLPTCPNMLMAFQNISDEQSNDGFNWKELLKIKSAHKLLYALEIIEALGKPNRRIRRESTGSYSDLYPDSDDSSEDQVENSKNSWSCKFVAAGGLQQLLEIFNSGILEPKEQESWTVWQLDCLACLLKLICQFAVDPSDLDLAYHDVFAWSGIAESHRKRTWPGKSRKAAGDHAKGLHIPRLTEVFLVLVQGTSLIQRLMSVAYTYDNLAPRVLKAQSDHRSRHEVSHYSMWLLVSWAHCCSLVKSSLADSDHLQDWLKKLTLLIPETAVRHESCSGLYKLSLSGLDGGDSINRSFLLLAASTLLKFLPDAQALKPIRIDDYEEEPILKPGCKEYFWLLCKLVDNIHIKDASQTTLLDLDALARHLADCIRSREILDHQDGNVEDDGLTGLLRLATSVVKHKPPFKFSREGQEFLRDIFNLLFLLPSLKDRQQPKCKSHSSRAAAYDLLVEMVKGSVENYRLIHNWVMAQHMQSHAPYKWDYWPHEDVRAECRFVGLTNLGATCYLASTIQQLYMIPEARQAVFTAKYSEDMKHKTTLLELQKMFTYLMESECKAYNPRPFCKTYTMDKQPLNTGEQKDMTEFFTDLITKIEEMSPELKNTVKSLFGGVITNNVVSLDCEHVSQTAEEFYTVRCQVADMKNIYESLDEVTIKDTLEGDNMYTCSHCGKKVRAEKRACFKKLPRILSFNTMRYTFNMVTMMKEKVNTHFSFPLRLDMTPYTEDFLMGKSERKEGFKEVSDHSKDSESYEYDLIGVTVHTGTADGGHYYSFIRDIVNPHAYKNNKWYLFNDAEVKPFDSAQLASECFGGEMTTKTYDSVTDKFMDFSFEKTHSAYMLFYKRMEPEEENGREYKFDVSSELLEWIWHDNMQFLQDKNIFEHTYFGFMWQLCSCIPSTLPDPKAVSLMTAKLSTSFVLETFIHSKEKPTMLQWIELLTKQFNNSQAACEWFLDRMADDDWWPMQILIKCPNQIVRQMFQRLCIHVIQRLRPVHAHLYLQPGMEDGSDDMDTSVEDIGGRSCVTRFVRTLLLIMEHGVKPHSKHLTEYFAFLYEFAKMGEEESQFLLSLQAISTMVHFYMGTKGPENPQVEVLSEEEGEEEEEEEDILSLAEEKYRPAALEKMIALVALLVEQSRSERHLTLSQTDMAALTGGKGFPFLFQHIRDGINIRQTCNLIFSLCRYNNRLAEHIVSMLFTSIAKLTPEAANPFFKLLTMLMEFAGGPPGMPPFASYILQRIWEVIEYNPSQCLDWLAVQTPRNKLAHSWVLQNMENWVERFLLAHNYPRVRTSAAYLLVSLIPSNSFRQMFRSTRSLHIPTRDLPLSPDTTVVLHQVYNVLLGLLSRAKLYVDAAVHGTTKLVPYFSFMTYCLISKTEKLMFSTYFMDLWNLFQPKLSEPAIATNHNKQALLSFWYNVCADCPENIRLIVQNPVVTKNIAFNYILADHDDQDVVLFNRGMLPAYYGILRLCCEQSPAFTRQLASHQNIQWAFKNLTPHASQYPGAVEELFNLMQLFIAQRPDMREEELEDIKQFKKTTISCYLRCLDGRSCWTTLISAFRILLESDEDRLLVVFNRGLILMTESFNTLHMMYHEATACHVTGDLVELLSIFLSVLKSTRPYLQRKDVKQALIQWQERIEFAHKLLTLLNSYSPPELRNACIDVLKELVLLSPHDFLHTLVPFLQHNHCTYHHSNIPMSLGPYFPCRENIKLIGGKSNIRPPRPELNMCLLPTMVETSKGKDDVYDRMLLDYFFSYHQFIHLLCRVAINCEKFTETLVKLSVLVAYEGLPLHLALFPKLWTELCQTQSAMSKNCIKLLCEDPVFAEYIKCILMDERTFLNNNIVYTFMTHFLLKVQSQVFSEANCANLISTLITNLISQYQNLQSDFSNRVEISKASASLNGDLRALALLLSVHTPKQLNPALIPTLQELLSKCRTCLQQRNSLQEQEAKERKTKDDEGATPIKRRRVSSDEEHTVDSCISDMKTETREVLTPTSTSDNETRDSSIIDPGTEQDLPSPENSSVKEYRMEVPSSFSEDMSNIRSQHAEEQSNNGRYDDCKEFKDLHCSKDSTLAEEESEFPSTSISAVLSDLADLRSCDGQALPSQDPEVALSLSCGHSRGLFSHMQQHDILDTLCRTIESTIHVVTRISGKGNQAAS
Summary of the method: (§1)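 Labelled DUBs from HEK293T lysate were NeutrAvidin-enriched, digested with LysC and trypsin, and run by diaPASEF LC-MS/MS. Before that, each 495 µg sample in Tris/CHAPS/IGEPAL buffer with protease inhibitors was treated in triplicate with fragment at 200 µM or vehicle for 3 h, then with Biotin-Ahx-Ub-VS at 0.5 µM final for 1 h. Values are average log2 ratios of fragment over vehicle by unpaired t-test, based on global-median-normalised Spectronaut label-free quantities from proteins with ≥2 unique peptides.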

USP36 = biological target: T1, USP36 (UniProt Q9P275)
T1 sequence (whole entry): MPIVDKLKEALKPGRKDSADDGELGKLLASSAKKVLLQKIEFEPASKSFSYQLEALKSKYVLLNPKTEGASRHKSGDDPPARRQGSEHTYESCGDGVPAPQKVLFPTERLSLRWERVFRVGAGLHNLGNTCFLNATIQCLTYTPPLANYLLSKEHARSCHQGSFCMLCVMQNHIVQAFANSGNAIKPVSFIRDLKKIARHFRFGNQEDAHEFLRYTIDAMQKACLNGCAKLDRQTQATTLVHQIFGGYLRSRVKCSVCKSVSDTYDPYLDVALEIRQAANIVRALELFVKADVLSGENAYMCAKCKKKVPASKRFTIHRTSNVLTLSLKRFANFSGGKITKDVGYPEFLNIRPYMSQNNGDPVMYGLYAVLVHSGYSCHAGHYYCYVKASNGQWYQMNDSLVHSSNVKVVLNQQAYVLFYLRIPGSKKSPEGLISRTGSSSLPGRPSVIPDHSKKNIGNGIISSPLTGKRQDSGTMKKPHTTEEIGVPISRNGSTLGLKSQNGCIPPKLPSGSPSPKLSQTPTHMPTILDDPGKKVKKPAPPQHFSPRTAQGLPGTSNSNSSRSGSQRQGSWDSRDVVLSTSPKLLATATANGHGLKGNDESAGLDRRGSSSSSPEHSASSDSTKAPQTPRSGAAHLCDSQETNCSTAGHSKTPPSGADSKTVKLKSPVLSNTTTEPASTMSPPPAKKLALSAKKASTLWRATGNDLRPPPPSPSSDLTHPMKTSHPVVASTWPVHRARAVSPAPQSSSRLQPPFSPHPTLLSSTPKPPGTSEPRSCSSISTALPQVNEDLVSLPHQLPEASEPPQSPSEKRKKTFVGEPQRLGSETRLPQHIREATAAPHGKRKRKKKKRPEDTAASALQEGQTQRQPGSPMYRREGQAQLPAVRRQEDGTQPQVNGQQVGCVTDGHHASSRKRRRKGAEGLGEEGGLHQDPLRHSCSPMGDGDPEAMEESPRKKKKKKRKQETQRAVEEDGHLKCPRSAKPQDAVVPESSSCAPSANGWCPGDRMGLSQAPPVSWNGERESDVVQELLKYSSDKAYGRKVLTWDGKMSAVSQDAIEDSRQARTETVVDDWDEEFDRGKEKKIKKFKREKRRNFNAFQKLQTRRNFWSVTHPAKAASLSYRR
Summary of the method: as §1

USP38 = biological target: T2, USP38 (UniProt Q8NB14)
T2 sequence (whole entry): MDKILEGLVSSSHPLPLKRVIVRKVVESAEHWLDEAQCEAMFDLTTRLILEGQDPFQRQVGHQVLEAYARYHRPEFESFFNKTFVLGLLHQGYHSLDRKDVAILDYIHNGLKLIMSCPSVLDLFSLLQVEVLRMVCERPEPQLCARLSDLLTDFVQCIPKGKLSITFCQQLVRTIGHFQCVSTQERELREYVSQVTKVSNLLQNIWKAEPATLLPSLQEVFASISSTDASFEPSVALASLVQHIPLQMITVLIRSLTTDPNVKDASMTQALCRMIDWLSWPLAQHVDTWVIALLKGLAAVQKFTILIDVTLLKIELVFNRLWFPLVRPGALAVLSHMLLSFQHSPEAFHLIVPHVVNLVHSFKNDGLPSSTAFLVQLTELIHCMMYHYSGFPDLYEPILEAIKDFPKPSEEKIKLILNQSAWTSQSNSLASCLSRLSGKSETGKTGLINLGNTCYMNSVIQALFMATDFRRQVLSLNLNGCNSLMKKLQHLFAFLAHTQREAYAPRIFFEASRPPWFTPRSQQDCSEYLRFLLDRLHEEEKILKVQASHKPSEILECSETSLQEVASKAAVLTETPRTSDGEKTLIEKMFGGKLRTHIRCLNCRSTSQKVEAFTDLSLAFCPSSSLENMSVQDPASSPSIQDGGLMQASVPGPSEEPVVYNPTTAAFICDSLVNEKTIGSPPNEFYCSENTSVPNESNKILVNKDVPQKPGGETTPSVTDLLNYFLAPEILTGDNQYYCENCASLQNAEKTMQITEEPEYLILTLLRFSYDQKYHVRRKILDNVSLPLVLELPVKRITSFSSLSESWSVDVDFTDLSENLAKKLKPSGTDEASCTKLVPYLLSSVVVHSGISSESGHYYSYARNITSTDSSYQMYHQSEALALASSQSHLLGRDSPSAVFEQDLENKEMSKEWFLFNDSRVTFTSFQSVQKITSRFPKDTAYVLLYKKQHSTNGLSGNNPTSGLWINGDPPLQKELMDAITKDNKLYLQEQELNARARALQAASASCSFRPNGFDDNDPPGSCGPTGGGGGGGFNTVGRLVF
Summary of the method: as §1

USP39 = biological target: T3, USP39 (UniProt Q53GS9)
T3 sequence (whole entry): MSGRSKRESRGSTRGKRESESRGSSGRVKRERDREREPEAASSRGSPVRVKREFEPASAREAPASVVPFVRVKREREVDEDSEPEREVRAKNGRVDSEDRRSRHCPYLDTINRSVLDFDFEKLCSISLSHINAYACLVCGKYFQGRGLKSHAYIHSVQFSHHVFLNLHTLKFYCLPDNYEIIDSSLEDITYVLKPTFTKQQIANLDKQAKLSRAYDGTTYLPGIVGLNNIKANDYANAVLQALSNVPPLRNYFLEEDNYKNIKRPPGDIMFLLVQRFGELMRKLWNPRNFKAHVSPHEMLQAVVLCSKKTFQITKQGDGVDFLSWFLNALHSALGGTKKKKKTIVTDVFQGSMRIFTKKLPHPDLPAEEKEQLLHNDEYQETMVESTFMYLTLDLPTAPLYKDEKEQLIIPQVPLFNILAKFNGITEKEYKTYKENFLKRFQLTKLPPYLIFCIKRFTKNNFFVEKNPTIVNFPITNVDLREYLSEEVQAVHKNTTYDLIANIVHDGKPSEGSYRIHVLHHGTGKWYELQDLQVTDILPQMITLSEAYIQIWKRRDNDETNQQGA
Summary of the method: as §1

USP4 = biological target: T4, USP4 (UniProt Q13107)
T4 sequence (whole entry): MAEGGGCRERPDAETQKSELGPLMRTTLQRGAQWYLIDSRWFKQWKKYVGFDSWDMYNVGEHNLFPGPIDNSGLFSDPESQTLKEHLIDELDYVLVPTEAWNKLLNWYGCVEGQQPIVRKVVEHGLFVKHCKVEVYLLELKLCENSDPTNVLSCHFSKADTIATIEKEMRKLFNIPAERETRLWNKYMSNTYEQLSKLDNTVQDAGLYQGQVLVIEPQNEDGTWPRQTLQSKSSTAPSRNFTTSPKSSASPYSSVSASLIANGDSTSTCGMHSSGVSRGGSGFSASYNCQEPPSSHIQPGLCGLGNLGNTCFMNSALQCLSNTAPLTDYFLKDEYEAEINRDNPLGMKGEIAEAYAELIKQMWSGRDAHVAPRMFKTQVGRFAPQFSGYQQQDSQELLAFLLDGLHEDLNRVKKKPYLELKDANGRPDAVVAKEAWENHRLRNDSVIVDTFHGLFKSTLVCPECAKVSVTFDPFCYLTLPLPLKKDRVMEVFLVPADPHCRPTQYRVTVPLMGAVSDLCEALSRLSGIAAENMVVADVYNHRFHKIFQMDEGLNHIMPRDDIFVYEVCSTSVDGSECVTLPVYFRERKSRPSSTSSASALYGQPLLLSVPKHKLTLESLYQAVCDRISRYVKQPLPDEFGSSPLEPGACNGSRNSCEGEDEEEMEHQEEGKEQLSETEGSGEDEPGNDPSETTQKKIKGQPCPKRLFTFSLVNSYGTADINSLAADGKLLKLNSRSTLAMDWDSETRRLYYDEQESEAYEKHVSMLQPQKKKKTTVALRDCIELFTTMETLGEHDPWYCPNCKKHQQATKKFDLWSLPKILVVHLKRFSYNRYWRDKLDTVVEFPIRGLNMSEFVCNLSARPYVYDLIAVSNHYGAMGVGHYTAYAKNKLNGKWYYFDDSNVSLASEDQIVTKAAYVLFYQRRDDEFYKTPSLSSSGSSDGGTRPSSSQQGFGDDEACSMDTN
Summary of the method: as §1

Measured: log2 ratio of Biotin-Ahx-Ub-VS probe labelling

O=C(CCl)N1CCOC(c2cccc(F)c2)C1 (stereo not given)
inactive: USP34 -0.575 | USP36 -0.337 | USP38 -0.131 | USP39 -0.0268 | USP4 -0.344
